The full list was thinned out, with hits kept by preference.
TDP1 cell noCPT: qHTS for Inhibitors of human tyrosyl-DNA phosphodiesterase 1 (TDP1): qHTS in cells in absence of CPT | DT40 Tdp1-/- hTDP1 cells, no CPT, ATP luminescence, 48 h | Potency, µM (series often up to 46.2 µM), actives largely listed as inhibitors | 420,000 compounds, 15% hits; note: nearly all actives have a fitted effect of over 55% in size
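A cellular qHTS used chicken DT40 cells lacking endogenous Tdp1 but carrying stably transfected human TDP1. Compounds were applied without camptothecin, and cell growth kinetics were judged by ATP-dependent luminescence after ≥48 hr.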
HT1080 IDH1KD tx: HT-1080 IDH1 knockdown cell toxicity (counter line). HT-1080 IDH1 knockdown viability, ATP luminescence, 48 h. Potency, µM (series often up to 46.1 µM), hits mostly cytotoxic. 360,000 compounds, 2% hits. AID 686971
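HT-1080-IDH1KD cells (IDH1 knocked down), 750/well in RPMI with 5% FBS, treated with compound 48 h at 37 degrees C. Viability by CellTiter-Glo luminescence, normalised to DMSO and no-cell wells; concentration-response curves classed.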
DT40 TDP1 CPT: DT40-hTDP1 cell growth loss with CPT. AID 686979. 420,000 compounds, 12% hits. chicken DT40 Tdp1-/-;hTDP1 cells + 20 nM CPT, ATP luminescence, 48 h. Potency, µM (highest dose often 46.2 µM), hits mostly inhibitors; note: nearly all actives have a fitted effect of over 55% in size
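Chicken DT40 Tdp1-/- cells stably complemented with human TDP1 were seeded at 400 cells/well in medium containing 20 nM camptothecin, exposed to pin-transferred compounds, and grown at 37 °C for at least 48 hr. Viability was read as ATP luminescence.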
HT1080NT lethal: kills 2HG-producing HT-1080-NT fibrosarcoma cells. HT-1080-NT fibrosarcoma viability, CellTiter-Glo ATP luminescence, 48 h. Potency, µM (titrated, usually from 46.1 µM), hits mostly cytotoxic. 360,000 compounds, 1.6% hits;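 note: NT is the 2HG producing partner of a matched IDH1 knockdown line; nearly all actives have a fitted effect of over 55% in size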
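A 48-hour cytotoxicity screen used HT-1080-NT cells plated 2 hours before compound delivery. ATP-based CellTiter-Glo luminescence measured viability, normalized to DMSO and no-cell controls.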
12-LOX inh: blocks human arachidonate 12S-lipoxygenase | P18054 | Potency, µM (highest dose often 108 µM), hits mostly inhibitors | 580,000 compounds, 1.1% hits | purified 12hLO, xylenol orange hydroperoxide absorbance | AID 1671190
Target sequence (P18054 whole entry, looked up): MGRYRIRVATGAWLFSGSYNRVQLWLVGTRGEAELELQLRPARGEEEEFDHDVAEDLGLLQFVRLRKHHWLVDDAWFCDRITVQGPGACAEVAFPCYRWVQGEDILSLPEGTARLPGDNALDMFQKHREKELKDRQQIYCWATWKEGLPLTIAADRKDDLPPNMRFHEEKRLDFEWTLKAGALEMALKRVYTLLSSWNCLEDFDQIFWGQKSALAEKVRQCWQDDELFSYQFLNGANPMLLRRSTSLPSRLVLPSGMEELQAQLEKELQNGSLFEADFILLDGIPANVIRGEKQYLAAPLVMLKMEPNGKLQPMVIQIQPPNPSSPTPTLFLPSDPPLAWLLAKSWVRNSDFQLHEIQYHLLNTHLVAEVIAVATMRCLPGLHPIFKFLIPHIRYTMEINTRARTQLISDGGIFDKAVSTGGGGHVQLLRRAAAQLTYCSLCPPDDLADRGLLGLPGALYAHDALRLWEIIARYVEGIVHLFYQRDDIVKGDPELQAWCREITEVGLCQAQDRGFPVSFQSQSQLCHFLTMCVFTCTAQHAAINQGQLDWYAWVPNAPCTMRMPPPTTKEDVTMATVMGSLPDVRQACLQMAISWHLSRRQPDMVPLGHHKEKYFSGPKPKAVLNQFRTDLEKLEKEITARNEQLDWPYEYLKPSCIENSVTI
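Hydroperoxide product was detected by ferrous iron/xylenol orange as the 573 to 405 nm absorbance ratio. Arachidonic acid at 40 uM (final) was turned over for 30 min at room temperature by 150 nM human 12hLO, pH 7.0 Hepes buffer, after 15 min compound preincubation.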
IL1B secr inh: blocks inflammasome-driven IL-1 beta release | 360,000 compounds, 4.7% hits | THP-1 LPS/ATP IL-1B secretion, AlphaLISA, 16 h; active compounds read low | activity change, % at 57.5 µM | AID 743279; in the data active = activity change below about -50%; inconclusive = mostly about -30% to -49%
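THP-1 cells pretreated 1 hr with compounds (up to 57.5 uM final), then stimulated with LPS (250 ng/mL final) plus ATP (1.25 mM final); secreted IL-1B measured by AlphaLISA after 16 hr, decreased signal indicating inhibition.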
Numbers stand for hits; . = inactive; ? = inconclusive; / = no result shown; ! = not confirmed by another sample; [ ] = another dose, or the depositor's remark. Unless noted, calls come from the whole dose curve; as a rule, active = well fitted curve in the direction sought with a large enough effect; inconclusive = small, poorly fitted or top-dose-only effect, or another doubt; inactive = no such curve, though single readings can be large; an effect the other way counts as inactive or inconclusive.

SMILES	TDP1 cell noCPT	HT1080 IDH1KD tx	DT40 TDP1 CPT	HT1080NT lethal	12-LOX inh	IL1B secr inh
O=C(COC(=O)c1ccccn1)Nc1nc(-c2cccc([N+](=O)[O-])c2)cs1	18µM	.	?	.	.	.
CCOC(=O)c1ccccc1NC(=O)Cn1c(N(C)Cc2ccccc2)nc(C)cc1=O	/	/	/	/	.	/
COc1ccccc1-c1c(C)nn2c(N3CCOCC3)cc(C)nc12	.	.	.	.	.	.
COc1ccc2cc(C(=O)C3CCCN(C(=O)C4=NN(C)C(=O)CC4)C3)ccc2c1 (stereo not drawn)	?	.	.	.	.	.
C[C@@H]1CC=C[C@@H]2[C@H]1C(=O)N(Cc1ccccc1)[C@H]2c1cccc(C#Cc2ccccc2)c1	10µM	?	29µM	.	?	.
O=C(Nc1ccc(OC(F)(F)F)cc1)c1cc(-c2ccc[nH]2)n[nH]1	/	/	/	/	15.8µM	/
NC(=O)[C@@H]1C[C@H](Oc2cccnc2)CN1C(=O)CC1CCCCC1	/	/	/	/	.	/
CN(Cc1ccc(F)cc1)C(=O)C1(c2ccc(Cl)cc2)CCOCC1	/	/	/	/	.[6.33 µM]	/
Cc1cc(C)c(C#N)c(SCC(=O)C(C)(C)C)n1	.	.	.	.	.	.
Cc1nc(NCc2ccco2)c2oc3ccccc3c2n1	10.3µM	.	?	.	?	.
Brc1ccc(CNCc2cccnc2-n2cccn2)cc1	/	/	/	/	.	/
CN(CC(=O)Nc1ccc(Cl)cc1)c1ccc(S(=O)(=O)N2CCCCC2)cc1[N+](=O)[O-]	?	?	18.4µM	.	.	-60.6
CC1C(=O)N(Cc2cn(CCC3OCCO3)nn2)CCS(=O)(=O)N1Cc1ccc(-c2cccc(CO)c2)cc1 (stereo not drawn)	.	.	.	.	.	.
CCOC(=O)C1=C(C)NC(SCC(=O)OC)=C(C#N)C1c1ccc(C(=O)OC)cc1 (stereo not drawn)	23µM!	.	?	.	.	.
Cc1ccc(C)n1-c1nnc(N2CCCC(C(=O)Nc3ccc(C(C)C)cc3)C2)s1 (stereo not drawn)	13µM	/	21µM	/	?	/
O=C(CCc1nc2ccccc2s1)NC1CC1	/	/	/	/	.	/
O=C(Cc1ccccc1)NC1CCN(C(=O)c2ccc([N+](=O)[O-])cc2)CC1	.	.	.	.	.	.
N=c1n(CCN2CCOCC2)c2ccccc2n1CC(=O)c1ccc(Cl)c(Cl)c1	18µM	?	?	.	?	.
COc1ccc(CN2C[C@@H]3[C@H](C2)N(CC(C)C)C(=O)C(C)(C)[S+]3(=O)[O-])cc1O	/	/	/	/	.	/
Cc1nc(Nc2ccc(NC(=O)c3cccs3)cc2)cc(N(C)C)n1	/	/	/	/	.	/
CCOC(=O)c1ccc(Nc2nn3c(=O)c4ccccc4nc3s2)cc1	.	/	.	/	.	/
CNc1nc(NCCOc2ccccc2)c2sccc2n1	21µM	?	18µM	.	/	.
CCOC(=O)CSC1=C(C#N)C(c2ccc(F)cc2)C(C(C)=O)=C(C)N1 (stereo not drawn)	?	.	.	.	.	.
Clc1ccc(NCn2cncn2)nc1	.	.	23µM	.	.	.
Cc1ccc(C2C3=C(COC3=O)Nc3n[nH]c(C)c32)cc1 (stereo not drawn)	/	/	/	/	.	/
SMILES	TDP1 cell noCPT	HT1080 IDH1KD tx	DT40 TDP1 CPT	HT1080NT lethal	12-LOX inh	IL1B secr inh
COc1ccc(-n2nc(C(=O)N(C)c3cc(Cl)ccc3OC)c3c4ccccc4n(C)c3c2=O)cc1	?	/	?	/	.	/
CC(=O)c1ccc(NC(=O)Cn2nc(-c3ccc(C)cc3)c3c(c2=O)CCCC3)cc1	/	/	/	/	.	/
CC(C)C(=O)Nc1ccc2c(c1)C(=O)N(CCC(=O)O)C2=O	29.1µM	.	.	.	.	.
CC(=O)Nc1cc(-c2ccccc2)nn1Cc1cccc(Cl)c1	.	/	.	/	?	/
Cc1cccc(N2CCN(C(=O)c3cc4c(=O)n(C)c5ccccc5c4n3C)CC2)c1C	16.4µM	.	?	.	.	.
CC(=O)Nc1ccn(C2COC(COC(=O)c3ccccc3)O2)c(=O)n1 (stereo not drawn)	1.5µM	/	0.84µM	/	/	/
CCOC(=O)c1cnc2ccc(OCC)cc2c1N1CCN(c2cccc(Cl)c2)CC1	8.2µM	/	16.4µM	/	?	/
COc1cccc(-c2nc(CS(=O)CC(=O)NCCc3ccccc3)c(C)o2)c1 (stereo not drawn)	?	.	?	.	.	.
O=C(COCc1cc(-c2cccs2)on1)N1CCN(c2ccc(F)cc2)CC1	15µM	/	18µM	/	.	/
O=C(NNS(=O)(=O)c1ccc(Cl)cc1)c1cnn(-c2ccccc2)c1-n1cccc1	2.1µM	.	1.5µM	.	.	.
CCOC(=O)CCc1c(C)nc2c(c(C)nn2-c2ccccc2)c1C	.	.	?	.	.	.
COc1ccc2cc(C(=O)C3CCCN(C(=O)CSc4nnc(C)o4)C3)ccc2c1 (stereo not drawn)	20.6µM	?	18.4µM	.	.	.
Cc1c(CCOC(=O)C23CC4CC(CC(C4)C2)C3)sc[n+]1CC#N	5.2µM	?	3.3µM	?	.	-102
O=C(CCc1nnc2n(Cc3ccccc3)c(=O)c3ccccc3n12)NCCCN1CCCCC1	.	.	.	.	.	.
O=C(c1c(OCC2CC2)cc(=O)n2c1CCOCC2)N1CCCCC1	/	/	/	/	.	/
Cc1ccc(S(=O)(=O)N(C)Cc2ccccc2)cc1C(=O)N1CCCCC1	?	.	15µM	.	.	.
COc1ccccc1N1CCN(c2ncc3c(n2)CCCC3=O)CC1	/	/	/	/	.	/
Cn1ncc(N2CCC(C(=O)N3CCC(C(N)=O)(N4CCCCC4)CC3)C2)cc1=O (stereo not drawn)	/	/	/	/	.	/
Cc1ccc2c(c1)CN(CCC(=O)NCc1cc(C)n(C)n1)CC(C)O2 (stereo not drawn)	.	/	.[9.04 µM]	/	.	/
CNC(=S)N(CCc1c(C)[nH]c2ccccc12)Cc1cc(OC)c(OC)c(OC)c1	21µM	.	?	.	.	.
COc1ccc2[nH]c3c(c2c1)CCN1C(=O)N([C@@H](C)C(=O)NCc2ccc(F)cc2)C(=O)[C@]31C	?	.	.	.	.	.
CC(=O)NC(C)(c1ccccc1)c1nc(-c2ccc(S(C)(=O)=O)cc2)cs1 (stereo not drawn)	.	.	?	.	.	.
O=C(NCc1ccccc1)c1onc(CSc2ccccc2)c1C(=O)NCc1ccccc1	?	.	16µM	.	?	.

Screening data (PubChem)
